Screening data (PubChem BioAssay)
DAX1 inh-1 = DAX1 (NR0B1) inhibitors, primary screen, cell-based, HEK293, Gal4-DAX1, luciferase luminescence | 340,000 compounds, 0.99% hits | inhibition, % at 6.75 µM | Nuclear receptor subfamily 0 group B member 1 (Homo sapiens), P51843 | HEK293 Gal4-DAX1 luciferase reporter;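 active means inhibition above the mean over all tested compounds plus 3 SD, cut at about 4.2% in these data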;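 further: 0% = DAX1-transfected cells with DMSO and 100% = empty-vector control cells with DMSO; inhibition shows as a rise in luminescence from relieved DAX1 repression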
Target sequence (P51843 207-470 limits assumed): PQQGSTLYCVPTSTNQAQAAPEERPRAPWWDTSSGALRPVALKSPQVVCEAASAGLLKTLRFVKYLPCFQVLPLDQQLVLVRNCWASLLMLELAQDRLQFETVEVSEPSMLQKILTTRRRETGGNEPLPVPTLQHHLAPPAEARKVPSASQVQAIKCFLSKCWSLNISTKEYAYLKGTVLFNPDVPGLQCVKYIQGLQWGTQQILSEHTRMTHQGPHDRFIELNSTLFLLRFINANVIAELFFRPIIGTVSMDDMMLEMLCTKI
ssDAF12 agonist = S. stercoralis DAF-12 nuclear receptor activators, primary screen, cell-based, luminescence, HEK293, GRIP1 co-expression, lit1-tk-luc | Nuclear hormone receptor DAF-12 (Strongyloides stercoralis) | HEK293 ssDAF-12/GRIP1 lit1-tk-luc reporter; % of 3 µM dafachronic acid response | activation, % at 6.8 µM | 370,000 compounds, 1% hits | AID 652126, 2013;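 active means activation above the mean over all tested compounds plus 3 SD, cut at about 0.9% in these data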;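 further: 0% = DMSO-only wells and 100% = 3 µM delta7-dafachronic acid wells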
DAX1 inh-2 = DAX1 (NR0B1) inhibitors on StAR promoter, primary screen, cell-based, luminescence, SF-1 (NR5A1), full-length DAX-1; 370,000 compounds, 1.1% hits; inhibition, % at 6.8 µM; HEK293T StAR-luciferase reporter, SF-1/DAX-1 repression relief;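 active means inhibition above the mean over all tested compounds plus 3 SD, cut at about 3.6% in these data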;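 further: 0% = DAX-1 cells with DMSO and 100% = cells lacking DAX-1 with DMSO; higher inhibition means more luminescence from relief of DAX-1 repression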
hgDAF-12 ag = H. glycines DAF-12 receptor agonists, primary screen, cell-based, luminescence, HEK293, GAL4 fusion, UAS-luciferase. Nuclear hormone receptor DAF-12 (Heterodera glycines), GAL4 fusion. HEK293 GAL4-hgDAF12 UAS-luciferase reporter, agonist luminescence; normalized to butyrate control. activation, % at 6.8 µM. 370,000 compounds, 1.8% hits. AID 687014, 2013;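 active means activation above a cutoff set at the mean of all screened compounds plus 3 SD, cut at about 10% in these data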;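 further: 0% = DMSO wells and 100% = sodium butyrate wells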
hcDAF-12 act = H. contortus DAF-12 nuclear receptor activators, primary screen, cell-based, luminescence, HEK293, lit1-tk-luc reporter | activation, % at 6.8 µM | 370,000 compounds, 1.4% hits | AID 652067, 2013 | HEK293 hcDAF-12 lit1-tk-luc reporter; 0% DMSO, 100% Δ7-dafachronic acid;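 active means activation above the mean of all tested compounds plus 3 SD, cut at about 5.5% in these data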;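 further: 100% = response to 3 µM Δ7-dafachronic acid high control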
* marks the source's active call; other numbers are inactive results; . = not tested or not shown. A selection: hits, their analogues and other compounds. The true share with any hit is near 4.1%.

SMILES | DAX1 inh-1 | ssDAF12 agonist | DAX1 inh-2 | hgDAF-12 ag | hcDAF-12 act
Cc1cc(C)cc(NC(=O)CCNC(=O)N2C[C@H]3C[C@@H](C2)c2cccc(=O)n2C3)c1 | 4.3* | -2 | 0 | -3 | -2
O=C1NC(=O)N(Cc2ccccc2)C(=O)/C1=C/N1CCCc2ccccc21 | 3 | 0 | 0 | 4 | 5.8*
CC(Cc1ccccc1)NC(=O)c1ccc(N)cc1 (stereo not given) | 4.8* | 1 | 1 | 9 | 3
Cc1ccc2[nH]c(C)c(CCNCc3cccnc3)c2c1 | 0 | 1.0* | 0 | -1 | -1
Cc1ccsc1C(=O)C1CCCN(Cc2cnn(C)c2)C1 (stereo not given) | -1 | -1 | 0 | -4 | 0
O=C(NCCN1CCC2(CC1)C(=O)NCN2c1ccccc1)c1ccc(Cl)cc1 | . | -1 | 0 | 0 | -1
CNC(=O)c1cccn(Cc2ccc(C(F)(F)F)cc2)c1=O | 1 | 2.4* | -1 | -4 | 0
O=C(NCCN1CCC2(CC1)C(=O)NCN2c1ccccc1)c1cccc(F)c1 | . | -1 | 2 | 0 | 1
COc1cccc(C(=O)NCCN2CCC3(CC2)C(=O)NCN3c2ccccc2)c1 | . | -1 | 2 | 3 | -3
CSCCC(c1nnnn1C1CCCCC1)N1CCC2(CC1)C(=O)NCN2c1ccccc1 (stereo not given) | . | -1 | 0 | 3 | 3
CCCCN1C(=O)NC(=O)C2(Cc3c(nc4ccccn4c3=O)N3CCc4ccccc4C32)C1=O (stereo not given) | -1 | 0 | 0 | 0 | 6.0*
O=C(O)Cn1cc(/C=C2\C(=O)NC(=O)N(c3ccc(Cl)cc3)C2=O)c2ccccc21 | 0 | 1.2* | 0 | -1 | 2
O=C(Nc1ccccc1)c1c(O)c2c(n(Cc3ccco3)c1=O)CCCC2 | 4.3* | 0 | 0 | 2 | 5
CSc1ncc(/C=C2/C(=O)NC(=O)N(c3ccc(C(C)C)cc3)C2=O)cn1 | 0 | 0 | 0 | 0 | 6.4*
C=C1C(=O)C(C)=C2C(=O)N3Cc4[nH]c5ccccc5c4CC3(C(=O)OC)C12 (stereo not given) | . | -2 | -1 | -2 | 0
Fc1ccccc1CCNCc1cccc2ccccc12 | -1 | -2 | 0 | 0 | 1
Cc1nn(CC(C)C)c(Cl)c1C(=O)NC1CCC(C)CC1 (stereo not given) | 1 | 1 | 4.2* | 6 | 4
CN1CCN(c2c(N)c(=O)oc3ccccc23)CC1 | 0 | -2 | 2 | 0 | 1
COc1ccccc1N1CCN(Cc2ccc(F)cc2)CC1 | 0 | -1 | 0 | 0 | -1
CCCCOC(=O)C1=C(N)OC2=C(C(=O)CCC2)[C@]12C(=O)Nc1ccccc12 | 0 | 0 | 0 | 4 | 2
CC(C)NS(=O)(=O)c1ccc(OCC(=O)N2CCN(C)CC2)cc1 | 4.4* | -1 | 0 | 6 | 0
CC(C)Oc1ccc(C2C(C#N)=C(N)Oc3c2c(=O)oc2ccccc32)cc1 (stereo not given) | 0 | -1 | 0 | 1 | 0
Cc1cc(N2CCNC[C@H]2C)ccc1N1CCN[C@@H](C)C1 | . | -1 | 2 | 1 | 1
CC(=O)NCC1=C(c2ccc(S(C)(=O)=O)cc2)C[C@@H]2CC[C@H]1N2CCOc1ccccc1 | . | -1 | 0 | 4 | -2
CCOC(=O)[C@]12Cc3ccccc3[C@H]1N(C(C)C)C(=O)c1ccccc12 | . | -1 | 4.5* | -2 | -1
SMILES | DAX1 inh-1 | ssDAF12 agonist | DAX1 inh-2 | hgDAF-12 ag | hcDAF-12 act
NS(=O)(=O)c1ccc(N=Nc2c(O)[nH]c(=S)[nH]c2=O)cc1 | -1 | -1 | 0 | -3 | 0
COC(=O)[C@H]1C[C@@]2(C)c3ccccc3N[C@H]2N1 | . | -1 | 1 | 1 | 5
COc1ccc2c(c1)NP(=S)(c1ccccc1)N2C (stereo not given) | 5.3* | 0 | 4.5* | 10 | 3
CN1CCCCC1c1ccc(-c2cccnc2)nc1 (stereo not given) | 7.3* | 1 | 2 | 5 | -2
C[C@H]1CC[C@@H]2[C@@H](C)[C@H]3[C@H](C[C@H]4[C@@H]5CC=C6C[C@@H](O[C@@H]7O[C@H](CO)[C@H](O)[C@H](O[C@@H]8O[C@H](CO)[C@@H](O)[C@H](O)[C@H]8O)[C@H]7O[C@@H]7O[C@@H](C)[C@H](O)[C@@H](O)[C@H]7O)CC[C@]6(C)[C@H]5CC[C@]34C)N2C1 | 4.3* | -1 | -2 | -7 | -2
COc1cc(CN2CCNCC2)cc(OC)c1OC | 0 | 1.0* | 0 | 5 | 1
O=S(=O)(c1ccc(Cl)cc1)N1Cc2ccc(Br)cc2-n2nncc2C1 | . | -1 | 1 | 1 | -1
Cc1cc(C)c(-n2c(O)c(/C=N/NC(=O)c3ccncc3)c(=O)[nH]c2=O)c(C)c1 | . | -1 | 1 | -1 | -1
c1ccc(-c2nc3ccccc3nc2-c2ccc(CN3CCC(n4nnc5ccccc54)CC3)cc2)cc1 | . | -2 | -4 | -1 | -2
COC(=O)C1C(c2ccc(Cl)cc2)CC2CCC1N2C (stereo not given) | . | -1 | 1 | -3 | 2
NC(=S)N/N=C/c1coc2ccccc2c1=O | -1 | 1.2* | 0 | 3 | 0
Cc1ccc(-c2nn(Cc3ccccc3)cc2C(=O)O)cc1 | 5.3* | 0 | 0 | 1 | 3
O=S(=O)(c1ccc2ccccc2c1)N1Cc2cc(Br)ccc2-n2nncc2C1 | . | -1 | 0 | 1 | -1
CC(=O)C1=C(C)OC(N)=C(C(=O)OC(C)C)C12C(=O)Nc1ccccc12 (stereo not given) | 0 | -1 | 0 | 1 | 6.2*
COc1cc(C2c3cc4c(c(O)c3CC3COC(=O)C32)OCO4)cc(OC)c1OC (stereo not given) | 1 | 0 | 3 | -7 | -1
COC(=O)C1C(c2ccc(I)cc2)CC2CCC1N2C (stereo not given) | . | -1 | 0 | 0 | 0
O=C(CF)NC(NC(=S)Nc1ccccc1O)C(Cl)(Cl)Cl (stereo not given) | 4.9* | -1 | -1 | -1 | 3
CN1C(=O)NC(=O)/C(=C\C=C\c2ccccc2[N+](=O)[O-])C1=O | . | 1.4* | 0 | 3 | 5
CC1CCCCN1Cc1c[nH]c2ccccc12 (stereo not given) | 2 | 0 | 0 | 0 | 5
